± gives the standard deviation.

In one test the test system is RAW-Dual (murine macrophage reporter line). The test is described as follows: NF-kB reporter (SEAP) activity fold change vs agonist alone; higher = enhanced NF-kB activity. To be noted: modulator concentration 10 µM; agonist: LPS 0.1 ug/mL. Put shortly: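 Overnight stimulation with a PRR agonist followed pre-incubation for 1 hour at 37 °C with compound at 10 μM final. This was done in RAW-Dual murine macrophage reporter cells seeded at 50 000 per well in 384-well plates. NF-κB (SEAP, QUANTI-Blue absorbance at 620 nm) and IRF (Lucia luciferase, QUANTI-Luc luminescence) were read from the supernatant. Each reporter's fold change relative to the mean agonist-only control on the same plate was averaged over replicate plates.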
As to `O=C(CSc1nc2c(c(=O)n1-c1ccccc1)SCC2)N1CCN(c2ccccc2)CC1`, the NF-kB reporter worked out at 1.09 ± 0.057.

As for `CCNC(=O)CCC/C=C\C[C@@H]1[C@@H](/C=C/C(O)CCc2ccccc2)[C@@H](O)C[C@@H]1O` (stereo not given in full), the NF-kB reporter was determined as 0.965 ± 0.076.

For the molecule `CCOc1cc(CC(=O)N[C@@H](CC(C)C)c2ccccc2N2CCCCC2)ccc1C(=O)O`, the NF-kB reporter is 1.11 ± 0.23.

Consider `CC1CC(=O)C2=C(C1)OC(N)=C(C#N)C2c1ccc(Cl)cc1` (stereo not given), for which the NF-kB reporter was found to be 1.06 ± 0.075.

As for `COc1ccc(C=NNC(=O)CSc2nnc(-c3ccncc3)n2-c2ccccc2)cc1OC`, the NF-kB reporter came out at 1 ± 0.1.

For `COc1cc2c3cc1Oc1cc(ccc1O)OC1c4c(cc(OC)c(O)c4Oc4ccc(cc4)CC3N(C)CC2)CCN1C` (stereo not given), the NF-kB reporter came to 1.05 ± 0.064.

For the molecule `O=C(C(Cl)Cl)N1CCN(Cc2ccccc2)CC1`, the NF-kB reporter was 0.67 ± 0.077.

`Cl.Cl.O=C1c2c(O)ccc(O)c2C(=O)c2c(NCCNCCO)ccc(NCCNCCO)c21`: the NF-kB reporter is 0.065 ± 0.0036.

For the molecule `CC(C)NCC(O)COCCOc1ccc(C(C)(C)C)cc1.Cl` (stereo not given), the NF-kB reporter was 1.06 ± 0.079.

In the case of `O=c1[nH]cnc2scc(-c3ccc(Br)cc3)c12`, the NF-kB reporter stood at 1.08 ± 0.073.

For the molecule `O=C(O)CCCCCN1C(=O)c2ccccc2C1=O`, the NF-kB reporter is 0.988 ± 0.074.

For the molecule `CC1=C(C(=O)OCCN(Cc2ccccc2)c2ccccc2)C(c2cccc([N+](=O)[O-])c2)C(P2(=O)OCC(C)(C)CO2)=C(C)N1` (stereo not given), the NF-kB reporter came to 0.475 ± 0.024.

Regarding `c1cn2cc(-c3ccc4cn[nH]c4c3)nc(Nc3ccc(N4CCOCC4)cc3)c2n1`, the NF-kB reporter stood at 0.759 ± 0.06.

As to `Cc1nc(-c2ccc(S(=O)(=O)NC3CCc4nc(N(C)C)ncc4C3)cc2)co1` (stereo not given), the NF-kB reporter is 1.21 ± 0.1.

In the case of `CC(Oc1cccc(Cl)c1)C(=O)NCc1ccncc1` (stereo not given), the NF-kB reporter worked out at 1.09 ± 0.071.

`C#Cc1cccc(Nc2ncnc3cc(OCCOC)c(OCCOC)cc23)c1.Cl`: the NF-kB reporter came to 0.348 ± 0.047.

`CCOC(=O)C1=C[C@]2(CC)CCCN3CCc4c(n1c1ccccc41)[C@@H]32`: the NF-kB reporter was 0.946 ± 0.077.

For the molecule `CC(=O)NC(CS)C(=O)O` (stereo not given), the NF-kB reporter was determined as 0.934 ± 0.068.

As for `COc1ccc(Cl)cc1C(=O)Nc1cc(C(F)(F)F)cc(C(F)(F)F)c1`, the NF-kB reporter amounted to 1.01 ± 0.059.

In the case of `Cc1ccc(OCCCOc2cccc3cccnc23)c(Cl)c1`, the NF-kB reporter was determined as 1.02 ± 0.056.

For the molecule `CCOc1ccc(Nc2oc(-c3ccc(COc4ccc(C)cc4)o3)nc2C#N)cc1`, the NF-kB reporter stood at 0.717 ± 0.089.

As to `Cc1cn([C@H]2C=C[C@@H](CO)O2)c(=O)[nH]c1=O` [Prestw-1279], the NF-kB reporter turned out to be 1.05 ± 0.13.

For the molecule `CCc1ccc2ncc(C#N)c(Nc3cc(OC)c(OC)c(OC)c3)c2c1.Cl`, the NF-kB reporter was determined as 1.24 ± 0.17.

Take `Br.COc1ccc(C2=NN(c3nc(-c4ccc(OC)c(F)c4)cs3)C(c3ccc(OC)cc3)C2)cc1` (stereo not given): the NF-kB reporter was 0.997 ± 0.11.

Consider `Cc1c(C)n2c3c(=O)n(Cc4ccccc4F)c(=O)n(C)c3nc2n1CCCN1CCOCC1`, for which the NF-kB reporter amounted to 1.1 ± 0.087.

`CNC(=O)c1ccccc1Sc1ccc2c(/C=C/c3ccccn3)n[nH]c2c1`: the NF-kB reporter is 0.729 ± 0.25.

For `NC[C@@H]1O[C@H](O[C@@H]2[C@@H](CO)OC(O[C@@H]3[C@@H](O)[C@H](N)C[C@H](N)[C@H]3O[C@H]3O[C@H](CN)[C@@H](O)[C@H](O)[C@H]3N)[C@@H]2O)[C@H](N)[C@@H](O)[C@@H]1O.O=S(=O)(O)O` (stereo not given in full), the NF-kB reporter was 1.01 ± 0.091.

Turning to `CS(=O)(=O)N(CC(=O)Nc1ccccc1Cl)c1ccc(Cl)c(C(F)(F)F)c1`, the NF-kB reporter was found to be 1.08 ± 0.062.

On to `N#CC(=Cc1c(F)cccc1Cl)C(=O)Nc1ccc(Cl)cc1`, for which the NF-kB reporter was 0.977 ± 0.077.

In the case of `O=c1cc(CO)occ1O`, the NF-kB reporter was 0.901 ± 0.076.

`O=C(NCC1CCCN1c1nccs1)C1CC1` (stereo not given): the NF-kB reporter amounted to 1.02 ± 0.12.

Consider `CCOCC(=O)Nc1ccc(N2CCCCC2=O)c(C)c1`, for which the NF-kB reporter is 0.79 ± 0.11.

Take `C[C@H](N[C@@H](CCc1ccccc1)C(=O)O)C(=O)N1CCC[C@H]1C(=O)O.O.O`: the NF-kB reporter amounted to 1.09 ± 0.16.

In the case of `CN(C)C1C(O)=C(C(N)=O)C(=O)C2(O)C(O)=C3C(=O)c4c(O)ccc(Cl)c4C(O)C3CC12.Cl` (stereo not given), the NF-kB reporter came to 1.1 ± 0.067.

`Cc1ccc(CN2C3=NCCCN3c3ccccc32)cc1.Cl`: the NF-kB reporter amounted to 1.25 ± 0.13.

Take `O=C(O)c1ccc2c(c1)nc(Nc1cccc(Cl)c1)c1ccncc12`: the NF-kB reporter is 1.35 ± 0.35.

As to `COc1cc(Nc2ncc3c(n2)-c2ccc(Cl)cc2C(c2c(F)cccc2OC)=NC3)ccc1C(=O)O`, the NF-kB reporter was found to be 0.72 ± 0.038.

On to `CC(C)CN(C[C@@H](O)[C@H](Cc1ccccc1)NC(=O)O[C@H]1CO[C@H]2OCC[C@H]21)S(=O)(=O)c1ccc(N)cc1.CCO`, for which the NF-kB reporter worked out at 1.11 ± 0.063.

In the case of `OC(Cn1cncn1)(Cn1cncn1)c1ccc(F)cc1F`, the NF-kB reporter came to 0.967 ± 0.066.

On to `C=Cc1c(C)c2cc3nc(cc4[nH]c(cc5nc(cc1[nH]2)C(C)=C5CCC(=O)O)c(CCC(=O)OC)c4C)[C@@]1(C)C3=CC=C(C(=O)OC)[C@H]1C(=O)OC`, for which the NF-kB reporter was found to be 0.077 ± 0.012.

Still in this test, the particulars now being: modulator concentration 10 µM; agonist: MPLA […].
On to `O=C(CSc1nc2c(c(=O)n1-c1ccccc1)SCC2)N1CCN(c2ccccc2)CC1`, for which the NF-kB reporter amounted to 1.14 ± 0.036.

Turning to `CCNC(=O)CCC/C=C\C[C@@H]1[C@@H](/C=C/C(O)CCc2ccccc2)[C@@H](O)C[C@@H]1O` (stereo not given in full), the NF-kB reporter came to 0.953 ± 0.041.

Consider `CCOc1cc(CC(=O)N[C@@H](CC(C)C)c2ccccc2N2CCCCC2)ccc1C(=O)O`, for which the NF-kB reporter was 0.956 ± 0.055.

`CC1CC(=O)C2=C(C1)OC(N)=C(C#N)C2c1ccc(Cl)cc1` (stereo not given): the NF-kB reporter turned out to be 0.928 ± 0.042.

Take `COc1ccc(C=NNC(=O)CSc2nnc(-c3ccncc3)n2-c2ccccc2)cc1OC`: the NF-kB reporter came to 0.962 ± 0.034.

In the case of `COc1cc2c3cc1Oc1cc(ccc1O)OC1c4c(cc(OC)c(O)c4Oc4ccc(cc4)CC3N(C)CC2)CCN1C` (stereo not given), the NF-kB reporter was 1.03 ± 0.084.

Regarding `O=C(C(Cl)Cl)N1CCN(Cc2ccccc2)CC1`, the NF-kB reporter is 0.709 ± 0.072.

In the case of `Cl.Cl.O=C1c2c(O)ccc(O)c2C(=O)c2c(NCCNCCO)ccc(NCCNCCO)c21`, the NF-kB reporter is 0.125 ± 0.011.

Take `CC(C)NCC(O)COCCOc1ccc(C(C)(C)C)cc1.Cl` (stereo not given): the NF-kB reporter stood at 1.13 ± 0.079.

Consider `O=c1[nH]cnc2scc(-c3ccc(Br)cc3)c12`, for which the NF-kB reporter was found to be 1.03 ± 0.061.

Take `O=C(O)CCCCCN1C(=O)c2ccccc2C1=O`: the NF-kB reporter came to 1.04 ± 0.099.

For the molecule `CC1=C(C(=O)OCCN(Cc2ccccc2)c2ccccc2)C(c2cccc([N+](=O)[O-])c2)C(P2(=O)OCC(C)(C)CO2)=C(C)N1` (stereo not given), the NF-kB reporter worked out at 0.543 ± 0.034.

As for `c1cn2cc(-c3ccc4cn[nH]c4c3)nc(Nc3ccc(N4CCOCC4)cc3)c2n1`, the NF-kB reporter worked out at 1.25 ± 0.12.

`Cc1nc(-c2ccc(S(=O)(=O)NC3CCc4nc(N(C)C)ncc4C3)cc2)co1` (stereo not given): the NF-kB reporter stood at 1.05 ± 0.053.

Take `CC(Oc1cccc(Cl)c1)C(=O)NCc1ccncc1` (stereo not given): the NF-kB reporter was 1.07 ± 0.091.

Consider `C#Cc1cccc(Nc2ncnc3cc(OCCOC)c(OCCOC)cc23)c1.Cl`, for which the NF-kB reporter was found to be 0.233 ± 0.014.

Regarding `CCOC(=O)C1=C[C@]2(CC)CCCN3CCc4c(n1c1ccccc41)[C@@H]32`, the NF-kB reporter was 0.994 ± 0.07.

For the molecule `CC(=O)NC(CS)C(=O)O` (stereo not given), the NF-kB reporter was 0.96 ± 0.09.

For `COc1ccc(Cl)cc1C(=O)Nc1cc(C(F)(F)F)cc(C(F)(F)F)c1`, the NF-kB reporter is 0.962 ± 0.086.

As for `Cc1ccc(OCCCOc2cccc3cccnc23)c(Cl)c1`, the NF-kB reporter was 0.877 ± 0.057.

Regarding `CCOc1ccc(Nc2oc(-c3ccc(COc4ccc(C)cc4)o3)nc2C#N)cc1`, the NF-kB reporter came out at 1.04 ± 0.099.

Regarding `Cc1cn([C@H]2C=C[C@@H](CO)O2)c(=O)[nH]c1=O` [Prestw-1279], the NF-kB reporter amounted to 0.957 ± 0.077.

For `CCc1ccc2ncc(C#N)c(Nc3cc(OC)c(OC)c(OC)c3)c2c1.Cl`, the NF-kB reporter stood at 0.931 ± 0.066.

As to `Br.COc1ccc(C2=NN(c3nc(-c4ccc(OC)c(F)c4)cs3)C(c3ccc(OC)cc3)C2)cc1` (stereo not given), the NF-kB reporter came out at 0.914 ± 0.1.

For `Cc1c(C)n2c3c(=O)n(Cc4ccccc4F)c(=O)n(C)c3nc2n1CCCN1CCOCC1`, the NF-kB reporter worked out at 0.958 ± 0.052.

For the molecule `CNC(=O)c1ccccc1Sc1ccc2c(/C=C/c3ccccn3)n[nH]c2c1`, the NF-kB reporter turned out to be 0.813 ± 0.061.

In the case of `NC[C@@H]1O[C@H](O[C@@H]2[C@@H](CO)OC(O[C@@H]3[C@@H](O)[C@H](N)C[C@H](N)[C@H]3O[C@H]3O[C@H](CN)[C@@H](O)[C@H](O)[C@H]3N)[C@@H]2O)[C@H](N)[C@@H](O)[C@@H]1O.O=S(=O)(O)O` (stereo not given in full), the NF-kB reporter turned out to be 0.983 ± 0.025.

For the molecule `CS(=O)(=O)N(CC(=O)Nc1ccccc1Cl)c1ccc(Cl)c(C(F)(F)F)c1`, the NF-kB reporter worked out at 0.874 ± 0.052.

On to `N#CC(=Cc1c(F)cccc1Cl)C(=O)Nc1ccc(Cl)cc1`, for which the NF-kB reporter was determined as 0.952 ± 0.079.

As for `O=c1cc(CO)occ1O`, the NF-kB reporter was 1.06 ± 0.11.

Regarding `O=C(NCC1CCCN1c1nccs1)C1CC1` (stereo not given), the NF-kB reporter was 1.13 ± 0.084.

For `CCOCC(=O)Nc1ccc(N2CCCCC2=O)c(C)c1`, the NF-kB reporter stood at 0.828 ± 0.16.

Consider `C[C@H](N[C@@H](CCc1ccccc1)C(=O)O)C(=O)N1CCC[C@H]1C(=O)O.O.O`, for which the NF-kB reporter stood at 1.03 ± 0.073.

`CN(C)C1C(O)=C(C(N)=O)C(=O)C2(O)C(O)=C3C(=O)c4c(O)ccc(Cl)c4C(O)C3CC12.Cl` (stereo not given): the NF-kB reporter was determined as 1.01 ± 0.067.

In the case of `Cc1ccc(CN2C3=NCCCN3c3ccccc32)cc1.Cl`, the NF-kB reporter is 1.32 ± 0.17.

Turning to `O=C(O)c1ccc2c(c1)nc(Nc1cccc(Cl)c1)c1ccncc12`, the NF-kB reporter turned out to be 1.4 ± 0.34.

Regarding `COc1cc(Nc2ncc3c(n2)-c2ccc(Cl)cc2C(c2c(F)cccc2OC)=NC3)ccc1C(=O)O`, the NF-kB reporter came out at 0.775 ± 0.081.

On to `CC(C)CN(C[C@@H](O)[C@H](Cc1ccccc1)NC(=O)O[C@H]1CO[C@H]2OCC[C@H]21)S(=O)(=O)c1ccc(N)cc1.CCO`, for which the NF-kB reporter was 1.7 ± 0.042.

As for `OC(Cn1cncn1)(Cn1cncn1)c1ccc(F)cc1F`, the NF-kB reporter amounted to 1.05 ± 0.091.

Regarding `C=Cc1c(C)c2cc3nc(cc4[nH]c(cc5nc(cc1[nH]2)C(C)=C5CCC(=O)O)c(CCC(=O)OC)c4C)[C@@]1(C)C3=CC=C(C(=O)OC)[C@H]1C(=O)OC`, the NF-kB reporter was found to be 0.123 ± 0.0057.

The values above are taken from the supplement of paper PMC10646978.
